Data as given in PubChem BioAssay (NCATS).
Values joined by “and” are separate entries in the source; they are usually repeats but may differ in a detail not shown here. Equal entries are not always repeated. Records with an inconclusive call do not appear. Where a call stands in place of a potency, no number is given. A number with no mark means an inactive call. Active and inactive are the calls of the source. Unless noted, calls come from the whole dose curve; as a rule, active = well fitted curve in the direction sought with a large enough effect; inconclusive = small, poorly fitted or top-dose-only effect, or another doubt; inactive = no such curve, though single readings can be large; an effect the other way counts as inactive or inconclusive.

Key:
[1] = biological target: Cellular tumor antigen p53 (Homo sapiens) (UniProt P04637); experiment: Primary qHTS for small molecule compounds that upregulate eGFP-tagged delta133p53alpha (in N-terminal) cells. (AID 2060322); conditions: NCI-H358 eGFP-delta133p53alpha fluorescence, 24 h; activation: stronger effect = higher value; note: nearly all actives have a fitted effect of over 75% in size; note: potency is the fitted concentration of half-maximal effect; for activation: series mostly up to about 56 µM
Method in brief: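 NCI-H358 cells pre-induced 24 h with 10 ng/ml doxycycline to express N-terminal eGFP-delta133p53alpha, then dosed 24 h at 37C without doxycycline; fixed, Hoechst-stained, GFP intensity by laser scanning cytometry, normalized to DMSO (0%) and 57.5 uM 5-azacytidine (100%).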

[2] = biological target: Aldehyde dehydrogenase, mitochondrial (Homo sapiens) (UniProt P05091); experiment: qHTS for Inhibitors of the Aldehyde Dehydrogenase Family (ALDH2) Validation screens (AID 2061302; active = well fitted inhibition curve with a large enough effect; title and protocol of this record describe different tests; note: potency is the fitted concentration of half-maximal effect)
[3] = qHTS for Inhibitors of the Aldehyde Dehydrogenase Family (ALDH1A2, ALDH1A3, ALDH2, ALDH3A1) (AID 2061307); note: test system not described further here; potency is the fitted concentration of half-maximal effect; nearly all actives have a fitted effect of over 50% in size
[4] = biological target: Aldehyde dehydrogenase 1A1 (Homo sapiens) (UniProt P00352); experiment: qHTS for Inhibitors of the Aldehyde Dehydrogenase Family (ALDH1A1) Confirmatory screens (AID 2061316); note: nearly all actives have a fitted effect of over 65% in size; note: potency is the fitted concentration of half-maximal effect
[5] = biological target: Cellular tumor antigen p53 (Homo sapiens) (UniProt P04637); experiment: Primary qHTS for small molecule compounds that upregulate eGFP-tagged delta133p53alpha (in C-terminal) cells. (AID 2060324)
Method in brief: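 In this qHTS, GFP-tagged delta133p53alpha levels are measured in fixed NCI-H358 cells after 24 h compound exposure at 37 °C. The cells are pre-induced with 100 ng/ml doxycycline, and signal is normalized to DMSO-treated wells as 0%.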

[6] = BET inhibitor-based combinations targeting novel dependencies in MECOM-rearranged (r) AML: SET-2 cell line (AID 2202231); conditions: SET-2 AML cells viability, CellTiter-Glo luminescence, 48 h; viability: stronger effect = lower value, series mostly up to about 46 µM; note: nearly all actives have a fitted effect of over 35% in size
Method in brief: (§1)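 AML cell lines seeded at 500 cells/well, treated with 11-point dose curves for 48 h. Viability by CellTiter-Glo luminescence, normalised to DMSO and empty wells; activity expressed as AUC and per-cell-line Z-transformed AUC.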

[7] = BET inhibitor-based combinations targeting novel dependencies in MECOM-rearranged (r) AML: OCI-AML3 cell line (AID 2202232); conditions: Potency: OCI-AML3 viability; note: potency is the fitted concentration of half-maximal effect; nearly all actives have a fitted effect of over 35% in size
Method in brief: as §1

[8] = BET inhibitor-based combinations targeting novel dependencies in MECOM-rearranged (r) AML: UCSD-AML1 cell line (AID 2202235); note: series mostly up to about 46 µM; nearly all actives have a fitted effect of over 40% in size
Method in brief: (§2)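 Cells at 500/well were exposed for 48 hr to MIPE v5.0 drugs as 11-point dose curves. Viability was read by CellTiter-Glo luminescence and normalized to DMSO and empty-well controls. Activity was expressed as AUC and per-cell-line Z-AUC.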

[9] = BET inhibitor-based combinations targeting novel dependencies in MECOM-rearranged (r) AML: AML-191 cell line (AID 2202236; note: nearly all actives have a fitted effect of over 35% in size; note: potency is the fitted concentration of half-maximal effect)
Method in brief: as §1

[10] = BET inhibitor-based combinations targeting novel dependencies in MECOM-rearranged (r) AML: AML-194 cell line (AID 2202237; note: nearly all actives have a fitted effect of over 40% in size)
Method in brief: as §1

[11] = BET inhibitor-based combinations targeting novel dependencies in MECOM-rearranged (r) AML: MV-4-11 cell line (AID 2202233); note: nearly all actives have a fitted effect of over 45% in size
Method in brief: as §2

[12] = BET inhibitor-based combinations targeting novel dependencies in MECOM-rearranged (r) AML: HNT-34 cell line (AID 2202234); note: nearly all actives have a fitted effect of over 35% in size
Method in brief: as §2

[13] = biological target: Aldehyde dehydrogenase, mitochondrial (Homo sapiens) (UniProt P05091); experiment: qHTS for Inhibitors of the Aldehyde Dehydrogenase Family (ALDH2) Confirmatory screens (AID 2061303; active = well fitted inhibition curve with a large enough effect; title and protocol of this record describe different tests; note: nearly all actives have a fitted effect of over 45% in size)
[14] = biological target: Retinaldehyde dehydrogenase 3 (Homo sapiens) (UniProt P47895); experiment: qHTS for Inhibitors of the Aldehyde Dehydrogenase Family (ALDH1A3) Validation screen (AID 2061312); note: nearly all actives have a fitted effect of over 45% in size
[15] = biological target: Retinal dehydrogenase 2 (Homo sapiens) (UniProt O94788); experiment: qHTS for Inhibitors of the Aldehyde Dehydrogenase Family (ALDH1A2) Confirmation screens (AID 2061314); note: potency is the fitted concentration of half-maximal effect; nearly all actives have a fitted effect of over 65% in size
[16] = biological target: Aldehyde dehydrogenase, mitochondrial (Homo sapiens) (UniProt P05091); experiment: qHTS for Inhibitors of the Aldehyde Dehydrogenase Family (ALDH2) Primary screen (AID 2061308); note: nearly all actives have a fitted effect of over 55% in size
[17] = biological target: Retinaldehyde dehydrogenase 3 (Homo sapiens) (UniProt P47895); experiment: qHTS for Inhibitors of the Aldehyde Dehydrogenase Family (ALDH1A3) Primary screen (AID 2061315)

Cellular tumor antigen p53 (Homo sapiens), sequence (P04637 whole entry, looked up): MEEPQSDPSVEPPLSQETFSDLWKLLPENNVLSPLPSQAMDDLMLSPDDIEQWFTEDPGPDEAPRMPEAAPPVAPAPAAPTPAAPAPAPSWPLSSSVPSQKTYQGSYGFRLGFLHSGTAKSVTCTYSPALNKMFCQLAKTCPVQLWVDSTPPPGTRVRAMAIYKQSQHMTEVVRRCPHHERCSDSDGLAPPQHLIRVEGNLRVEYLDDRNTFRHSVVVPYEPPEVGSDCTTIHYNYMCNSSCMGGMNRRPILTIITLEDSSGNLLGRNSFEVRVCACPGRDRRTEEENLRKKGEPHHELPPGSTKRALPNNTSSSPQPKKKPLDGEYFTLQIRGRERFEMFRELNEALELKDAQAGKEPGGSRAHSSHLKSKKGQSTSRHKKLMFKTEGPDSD

Q: Which results are given for O=c1onc2cnc3ccccc3n12?
A: activation [1]: 14.8%; Potency [2]: 6.31 µM (active); Potency [3]: 0.0318 µM (active); Potency [4]: 4 µM (active)

Q: With CC1=C(/C=C/C(C)=C/C=C/C(C)=C\C(=O)O)C(C)(C)CCC1 as the compound, how does the activation [1] read?
A: -30.1%

Q: What about the Potency [5] of the same compound?
A: inactive

Q: And the viability [6]?
A: 102%

Q: What about the Potency [7] of the same compound?
A: 0.742 µM (active)

Q: What about the Potency [8] of the same compound?
A: inactive

Q: And the Potency [9]?
A: 5.25 µM (active)

Q: What about the Potency [10] of the same compound?
A: inactive

Q: Which results are given for N#C/C(=C\c1ccc(-c2cc(Cl)ccc2Cl)o1)C(=O)Nc1cccc2ncccc12?
A: activation [1]: -37.8%; Potency [2]: inactive

Q: With NNCCc1ccccc1 as the compound, how does the activation [1] read?
A: 11.9% and 3.32% and -5.28%

Q: And the Potency [5]?
A: inactive

Q: And the viability [6]?
A: 108%

Q: What about the Potency [7] of the same compound?
A: 7.42 µM (active)

Q: What about the Potency [11] of the same compound?
A: inactive

Q: And the Potency [12]?
A: inactive

Q: What about the Potency [8] of the same compound?
A: inactive

Q: What about the Potency [10] of the same compound?
A: inactive

Q: Which results are given for OCC1O[C@H]([S-])[C@H](O)[C@@H](O)[C@@H]1O.[Au+] (some centres not stated)?
A: activation [1]: 21.8%; Potency [2]: inactive; Potency [13]: inactive; Potency [3]: 2.83 µM (active); Potency [4]: inactive

Q: With O=C1c2ccccc2C(=O)c2c(NCCc3ccc(O)cc3)ccc(NCCc3ccc(O)cc3)c21 as the compound, how does the activation [1] read?
A: -13.7%

Q: And the Potency [2]?
A: inactive

Q: For O=C1NC(=O)/C(=C/c2ccc(-c3ccc(F)cc3O)o2)S1, which activation [1] is on record?
A: -29.7%

Q: And the Potency [2]?
A: inactive

Q: Which activation [1] does the source give for C=CCN1CCc2c(cc(O)c(O)c2Br)[C@@H](c2ccccc2)C1 here?
A: -46.3%

Q: What about the Potency [2] of the same compound?
A: inactive

Q: For NCCCCCCCCCCN, which activation [1] is on record?
A: 28.3%

Q: What about the Potency [2] of the same compound?
A: inactive

Q: And the Potency [14]?
A: inactive

Q: With NS(=O)(=O)c1cccc2c1c([N+](=O)[O-])cc1nc(O)c(O)nc12 as the compound, how does the activation [1] read?
A: -8.06%

Q: What about the Potency [5] of the same compound?
A: inactive

Q: What about the Potency [14] of the same compound?
A: inactive

Q: What about the Potency [15] of the same compound?
A: 25.2 µM (active)

Q: And the Potency [4]?
A: 12.7 µM (active)

Q: For NC(Cc1cccc(-c2ccccc2CP(=O)(O)O)c1)C(=O)O (configuration not stated), which activation [1] is on record?
A: 5.19%

Q: And the Potency [2]?
A: inactive

Q: Which Potency [1] does the source give for COC(=O)C1=C(C)NC(C)=C(C(=O)OC)C1c1cccc(NC(=O)NCCCN2CCC(c3cccc(OC)c3)CC2)c1 here?
A: 21.3 µM (active)

Q: And the Potency [2]?
A: inactive

Q: And the Potency [16]?
A: inactive

Q: And the Potency [14]?
A: inactive

Q: And the Potency [17]?
A: inactive

Q: With Nc1ncnc2n[nH]c(Nc3ccc(F)cc3)c12 as the compound, how does the activation [1] read?
A: 1%

Q: And the Potency [2]?
A: inactive

Q: And the Potency [16]?
A: inactive

Q: What about the Potency [14] of the same compound?
A: inactive

Q: What about the Potency [17] of the same compound?
A: inactive

Q: For CCCCOC(=O)NS(=O)(=O)c1sc(CC(C)C)cc1-c1ccc(Cn2c(CC)nc3c(C)cc(C)nc32)cc1, which activation [1] is on record?
A: -46.4%

Q: What about the Potency [2] of the same compound?
A: inactive

Q: And the Potency [14]?
A: inactive

Q: With O=C1NC(=O)/C(=C/c2ccc3nccnc3c2)S1 as the compound, how does the activation [1] read?
A: 18.2%

Q: What about the Potency [5] of the same compound?
A: inactive

Q: What about the viability [6] of the same compound?
A: 113%

Q: And the Potency [11]?
A: inactive

Q: And the Potency [12]?
A: inactive

Q: What about the Potency [8] of the same compound?
A: inactive

Q: And the Potency [9]?
A: inactive

Q: What about the Potency [10] of the same compound?
A: inactive

Q: Which activation [1] does the source give for COCCOc1cc2ncnc(Cl)c2cc1OCCOC here?
A: -22.2%

Q: And the Potency [2]?
A: inactive

Q: Which activation [1] does the source give for O=c1c(-c2ccc(O)cc2)coc2cc(OC3O[C@H](CO)[C@H](O)[C@H](O)[C@H]3O)cc(O)c12 (some centres not stated) here?
A: 21%

Q: And the Potency [2]?
A: 44.7 µM (active)
